High-throughput results deposited in PubChem BioAssay by Broad Institute.
Only some compounds are listed: those with a hit (about 3.9% of all), similar ones and a draw of the others.
Casp6 inh – caspase-6 (human) enzyme inhibition | AID 686996 | P55212 | inhibition, % at 12.5 µM | purified caspase-6, Z-VEID-R110 cleavage fluorescence | actives 0.53% (n = 350,000);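 active = mean inhibition across replicates at least about 35%, with every replicate also reaching that limit, limit read from the data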;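 note: 0% = median of neutral control wells and 100% = no fluorescence left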
Target sequence (P55212 24-179 limits assumed): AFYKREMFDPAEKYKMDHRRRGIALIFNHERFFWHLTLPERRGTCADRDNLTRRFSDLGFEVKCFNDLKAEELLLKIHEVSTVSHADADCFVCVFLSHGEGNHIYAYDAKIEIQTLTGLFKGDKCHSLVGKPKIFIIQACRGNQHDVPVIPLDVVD
Target sequence (P55212 194-293 limits assumed): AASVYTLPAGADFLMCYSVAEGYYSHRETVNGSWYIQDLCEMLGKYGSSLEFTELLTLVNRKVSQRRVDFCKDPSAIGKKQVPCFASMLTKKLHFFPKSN
Mot1-301 SUMO – SUMOylation pathway inhibition by Mot1-301 growth rescue. S. cerevisiae Mot1-301 growth rescue, ATP luminescence, 38.5C; percent above DMSO median, 100 means doubled. growth rescue, % at 18.8 µM. actives 1% (n = 320,000). AID 2716;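 active = every valid replicate shows activation above 250% relative to neutral control wells; inactive = the rest, any valid replicate at or below 250%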;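 note: OY570 slx delta 5 strain wells were the positive control but not used for scaling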
ALR inh – human ALR oxidase inhibition via reduced H2O2 | P55789 | purified ALR, DTT oxidation, H2O2 HRP-luminol luminescence | inhibition, % (test concentration not listed) | actives 3.8% (n = 290,000) | AID 485317;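 active = mean replicate inhibition above about 79%, with every replicate also reaching it, limit read from the data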
Target sequence (P55789 whole entry, looked up): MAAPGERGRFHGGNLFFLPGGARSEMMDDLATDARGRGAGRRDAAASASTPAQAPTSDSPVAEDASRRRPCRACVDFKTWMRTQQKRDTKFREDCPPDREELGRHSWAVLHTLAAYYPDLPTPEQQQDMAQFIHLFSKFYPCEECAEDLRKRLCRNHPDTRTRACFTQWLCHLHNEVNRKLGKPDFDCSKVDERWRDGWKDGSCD
NSD2 HMT inh – inhibitors of human histone methyltransferase NSD2; actives 0.54% (n = 310,000); inhibition, % at 12.5 µM; NSD2 peptide methylation, AlphaScreen, 120 min; O96028; in the data active = inhibition above about 50%
Glyco luc inh – blocks N-linked glycosylation in D54 reporter cells. D54 ERlucT glycosylation luciferase reporter, 24 h; percent of 100 nM tunicamycin response. actives 0.23% (n = 360,000). reporter increase, % at 12.5 µM;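 active = mean luciferase reporter signal, scaled so untreated is 0 and the glycosylation-blocking control 100, at or above a set limit in every replicate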;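 note: luciferase carries N-glycosylation sites so blocking glycosylation raises the light; 0% = median of neutral control wells and 100% = median of 100 nM tunicamycin wells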
CDK5 p35 inh – blocks human CDK5/p35 kinase activity; Q00535+Q15078; Recombinant CDK5/p35, ADP-Glo luminescence, 60 min; inhibition, % at 10 µM; actives 0.01% (n = 330,000); AID 488839;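 active = highest replicate inhibition of at least 50% and at least 75% of replicates reaching 50%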;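 note: plate controls were DMSO neutral control for no effect and GW8510 at 10 µM for full effect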
* hit, by the source's call; / = not tested or not shown; + = active, no number.

SMILES	Casp6 inh	Mot1-301 SUMO	ALR inh	NSD2 HMT inh	Glyco luc inh	CDK5 p35 inh
O=C(NCc1cccnc1)c1sc2cc(Cl)ccc2c1Cl	/	-5	10	6	-1	-1
Cc1ccc(NS(=O)(=O)c2ccc(Br)s2)nc1	37*	2	-11	0	3	1
O=C(N/N=C(\CC(=O)c1cccs1)C(F)(F)F)c1ccncc1	-6	-19	98*	-1	-11	1
CO[C@@H]1CN(C)C(=O)c2ccc(NC(=O)C3CC3)cc2OC[C@@H](C)N(Cc2cccnc2)C[C@@H]1C	3	/	/	/	/	/
Cc1ccc(OCc2nc(-c3ccccn3)no2)cc1	1	-1	7	/	-11	2
Nc1[nH]c(N=NC(=O)c2ccc(F)cc2)c2ccccc12	-1	-18	99*	-3	-10	1
COCCN(C(=O)COC(=O)/C=C/c1ccc(C)o1)c1c(N)n(Cc2ccccc2)c(=O)[nH]c1=O	4	3	-1	-2	1	1
COc1ccc(OC)c(S(=O)(=O)NNC(=S)Nc2ccc3c(c2)OCO3)c1	2	-17	94*	/	0	-1
CCCCCCCc1n[nH]c(=S)n1Cc1ccccc1	-1	-12	-2	-2	-4	1
Cc1ccc(S(=O)(=O)Nc2cccc3c2O[C@H](CN(C)Cc2ccccc2)[C@@H](C)CN([C@@H](C)CO)C3=O)cc1	1	/	/	/	/	/
C[C@H]1CN([C@@H](C)CO)C(=O)c2ccccc2-c2ccccc2CO[C@@H]1CN(C)S(=O)(=O)c1ccc(C#N)cc1	1	/	/	/	/	/
CCCC#Cc1ccc([C@@H]2[C@H]3CN(C(=O)c4ccncc4)CC(=O)N3[C@H]2CO)cc1	3	/	/	/	/	/
CCOc1ccc(-c2nnc(SCC(=O)N3CCOCC3)o2)cc1	/	-6	-4	0	1	-1
Cc1ccc(C)c(OCCC(=O)N2CCN(S(=O)(=O)c3cc(F)ccc3F)CC2)c1	45*	/	/	-5	-7	0
Cc1ccc(-n2c(C)cc(/C=N/NC(=O)c3ccc(CN4CCOCC4)cc3)c2C)cc1	/	27	10	3	-4	0
CC(=O)Nc1ccc(SC[C@H](CC(C)C)N2CCN(CC(C)C)CCC2=O)cc1	1	5	98*	/	3	0
O=C(N/N=C/c1cccc(O)c1)N/N=C/c1cccc(O)c1	0	-13	82*	0	3	-1
O=C(C[C@@H]1C[C@@H]2c3cc(NC(=O)C4CCOCC4)ccc3O[C@@H]2[C@@H](CO)O1)NCc1cccc(F)c1	-1	/	/	/	/	/
COc1ccc(-c2nc(CS(=O)CC(=O)NC3CCCCCC3)c(C)o2)cc1 (stereo unspecified)	4	19	98*	5	0	-1
CC(C)NC(=O)N(C)C[C@@H]1Oc2c(NC(=O)Nc3ccc(C(F)(F)F)cc3)cccc2C(=O)N([C@H](C)CO)C[C@H]1C	-1	/	/	/	/	/
COc1ccc(NC(=O)N(C)C[C@H]2Oc3c(NC(=O)c4ccncc4)cccc3C(=O)N([C@@H](C)CO)C[C@@H]2C)cc1	3	/	/	/	/	/
CO[C@H]1CN(C)C(=O)c2ccc(NC(=O)c3cc(C)on3)cc2OC[C@H](C)N(C(C)=O)C[C@H]1C	1	/	/	/	/	/
N#Cc1ccc(C2=NC(C(F)(F)F)(C(F)(F)F)c3c(n(Cc4ccco4)c(=O)[nH]c3=O)N2)cc1	/	-4	96*	-1	2	0
COC(=O)C1=NN(N=O)C2(CC(=O)N(c3cc(C)cc(C)c3)C2=O)C1 (stereo unspecified)	/	15	85*	5	3	0
Cc1ccc(NC2CCCN(C(=O)CN3C(=O)CSC3=O)C2)cc1C (stereo unspecified)	3	-21	99*	-1	-1	1
SMILES	Casp6 inh	Mot1-301 SUMO	ALR inh	NSD2 HMT inh	Glyco luc inh	CDK5 p35 inh
CN(C)c1ccc(CN(C(=O)c2ccccc2Br)C2CCS(=O)(=O)C2)cc1 (stereo unspecified)	-9	-6	96*	6	-1	1
Cc1nn(C(C)C(=O)N/N=C/c2ccc(N(C)C)cc2)c(C)c1[N+](=O)[O-] (stereo unspecified)	2	-1	99*	-2	1	-10
CC(C)CC(NC(=O)c1ccccc1)C(=O)OCC(=O)Nc1ccc(Br)cn1 (stereo unspecified)	/	-15	99*	-1	1	-1
O=C(O)c1ccc2c3c(cccc13)C(=O)N(c1ccccc1)C2=O	50*	-13	-18	31	2	-1
CCOc1cc(/C=C2\C(=O)ON=C2c2ccccc2)ccc1OC	-2	7	92*	2	10	0
Nc1c(N(Cc2ccccc2)C(=O)COc2ccc([N+](=O)[O-])cc2)c(=O)[nH]c(=O)n1Cc1ccccc1	3	/	/	-1	123*	1
O=C(CCl)Nc1ccc(N2CCCCCC2)cc1	-24	64	99*	23	4	2
S=c1[nH]nc(-c2ccc(Cl)cc2Cl)n1-c1ccccc1	3	-13	49	3	0	3
CCCCCc1cc(=O)oc2c(C(CCN(CC)CC)c3ccc(OC)cc3)c(OC)cc(OC)c12 (stereo unspecified)	12	215	-82	/	-4	2
Cc1nnc(SCC(=O)Nc2ccc(F)cc2)n(N)c1=O	-4	1	-30	-4	1	-1
Cc1ccc(SC[C@H](CC(C)C)N2CCN(CCc3ccccc3)CCC2=O)cc1	/	/	/	/	-2	-1
O=C(C[C@@H]1C=C[C@H](NC(=O)c2ccccn2)[C@H](CO)O1)NCc1cc(F)cc(F)c1	1	/	/	/	/	/
CSc1nsc(SCC(=O)Nc2ccc(O)c(C(=O)O)c2)n1	10	2	82*	0	2	-2
CC(C)=NNc1ncnc2nc[nH]c12	-3	/	/	-6	1	-2
CCOC(=O)c1ccc(NC(=O)CSc2nc3c(c(=O)n2-c2ccccc2OC)SCC3)cc1	-1	6	99*	/	-2	0
CN1CCN(C(=O)C[C@@H]2CC[C@H]3[C@@H](COc4ccc(NC(=O)c5cccs5)cc4C(=O)N3C)O2)CC1	-2	/	/	/	/	/
Cc1ccccc1/C=N/Nc1ccnc2cc(Cl)ccc12	-4	-60	10	0	-4	3
O=C1c2cccc3cccc(c23)C(=O)C1(O)O	17	-3	99*	17	6	-2
COc1ccc(NC(=O)CSc2nc3[nH]c(=O)cc(O)c3s2)cc1OC	18	-2	99*	3	-1	-1
Clc1ccccc1Nc1nc(NCc2ccccc2)nc2ccsc12	2	/	/	-2	-6	/
Oc1oc(-c2ccco2)nc1C=Nc1cccc(Cl)c1	/	23	96*	1	1	-1
CN(Cc1ccccc1)C(=O)C1CCN(S(=O)(=O)c2ccc3nc4c(c(C(=O)O)c3c2)CCCC4)CC1	62*	38	-9	6	-1	-2
